The campaign covered roughly 1,300 compounds. About 55 (4%) were called active.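 The calls were made as follows: active = fitted EC50 between 10 nM and 100 µM, Hill slope size 0.5 to 2, real signal loss, low interference; inactive = the rest.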 The list is a sample of the results. Measured potencies and affinities stand elsewhere.
Target: Ras-related C3 botulinum toxin substrate 1, Mus musculus (UniProt P63001)
Test: inhibitors of activated mutant Rac1 GTP binding, dose response, biochemical, multiplex, GST-Rac1 beads, Bodipy-FL-GTP, flow cytometry (AID 1339)

Compound	outcome
O=C(Nc1cccc(-c2ccc3nncn3n2)c1)c1ccco1	inactive
CC(C)CCNC(=O)Cc1ccc(Nc2nc(=S)[nH]c3ccccc23)cc1	inactive
CCOc1c2ccc(C(=O)N[C@H](C)C3CCCCC3)cc2nn1CCOC	inactive
CS(=O)(=O)N1N=C(c2ccccc2)CC1c1ccc2c(c1)OCO2 (stereo not drawn)	inactive
Cc1ccc(-c2cn3cccc(C)c3n2)cc1	inactive
CN1CCN(c2ccccc2NC(=O)c2ccc(-c3cccc([N+](=O)[O-])c3)o2)CC1	inactive
O=C(O)C1CCCN1C(=O)OCc1ccccc1 (stereo not drawn)	inactive
COc1ccc([N+](=O)[O-])cc1NC(=S)NC(NC(=O)Cc1ccc(OC)c(OC)c1)C(Cl)(Cl)Cl (stereo not drawn)	inactive
Cc1ccc(-c2ccc(/C=C(\C#N)C(=O)Nc3cc(C)nn3-c3ccccc3)o2)cc1	inactive
Cc1cccc2cc(CN(Cc3cccs3)C(c3nnnn3C3CCCC3)C(C)C)c(=O)[nH]c12 (stereo not drawn)	inactive
Cc1cccc(OCCSc2nc3ccccc3n2CC(=O)O)c1C	inactive
CC(C)(C)c1ccc(OCCSc2nc3ccccc3n2CC(=O)O)cc1	inactive
COc1ccc(OC)c(/C=N/NC(=O)c2ccc(Cn3cc([N+](=O)[O-])cn3)o2)c1	inactive
O=C(Nc1nc(-c2ccc(S(=O)(=O)N3CCCC3)cc2)cs1)c1cccs1	inactive
Nc1cccc(S(=O)(=O)c2cccc(N)c2)c1	inactive
Cc1ccc(/C=C(\CCC(=O)O)c2nc3ccccc3s2)cc1[N+](=O)[O-]	inactive
Cc1c(NC(=O)CCN2C(=O)c3ccccc3C2=O)c(=O)n(-c2ccccc2)n1C	inactive
C=C(C)COc1ccc(-c2n[nH]c(C)c2-c2ccc(Br)cc2)c(O)c1	inactive
CCc1ccc(OCc2ccc(C(=O)O)o2)cc1	inactive
COc1ccc(N/C=C/c2nc(SC)nnc2C)cc1	inactive
CCC(OC(=O)c1cc2sccc2n1C)C(=O)NCc1ccco1 (stereo not drawn)	inactive
Br.COc1cc(NS(=O)(=O)c2ccc(Nc3nc(-c4ccccc4)cs3)cc2)nc(OC)n1	inactive
COc1ccc(-c2nn3c(-c4ccccn4)nnc3s2)cc1OC	inactive
COc1ccccc1-n1cc([C@@H]2C[C@H]3CN(c4ccccc4)C(=O)[C@]34CCCN24)cn1	inactive

Compound	outcome
CC(=O)OC(C(=O)NC1CCCCC1)c1ccc(Cl)cc1 (stereo not drawn)	inactive
COc1ccc(-c2nnc(S/C(=C/c3ccc(Cl)cc3)C(=O)O)o2)cc1	inactive
CC(C)C(=O)N1CCN(c2ccccc2NC(=O)c2cccc(Cl)c2)CC1	inactive
Cc1nc2ncccn2c1-c1csc(Nc2ccccc2)n1	inactive
Cc1cccc(CNc2ncccc2C(=O)O)c1	inactive
COC(=O)c1ccc(COc2ccccc2/C=N/Nc2cccc(C(=O)O)c2)cc1	inactive
C=CCc1ccc(OCc2ccc(C(=O)O)o2)c(OC)c1	inactive
Cc1ccc(-n2c(SCc3cc(=O)n4ccsc4n3)nnc2-c2cccnc2)c(C)c1	inactive
COc1cccc(OCc2ccccc2Br)c1C(=O)O	inactive
CCc1nnc(NC(=O)CSc2nnc(CNc3ccc(F)cc3)n2C2CCCCC2)s1	inactive
CN(C)CCN(C(=O)c1ccc(N2C(=O)CCC2=O)cc1)c1nc2cc3c(cc2s1)OCO3.Cl	inactive
Cc1cc(C)n2nc(C(=O)Nc3ccc(S(=O)(=O)N4CCCC4)cc3)nc2n1	inactive
COc1ccc(/C=N/n2c(N)c(S(=O)(=O)c3cccs3)c3nc4ccccc4nc32)cc1OC	inactive
O=C(Oc1cccc(O)c1)C1CCCCC1	inactive
COc1cc(NC(=O)c2cccs2)c(OC)cc1NC(=O)CCC(=O)Nc1cccc2ncccc12.Cl	inactive
CC1(C)Cc2c(sc(NC(=O)c3ccc(Br)o3)c2C#N)CO1	inactive
C=CCNc1nc(=S)[nH]c2cc(OC)c(OC)cc12	inactive
O=C(COC(=O)/C=C/c1cccs1)Nc1ccc2ccccc2c1	inactive
Cc1nc(NC(=O)/C=C/c2ccc(Cl)cc2Cl)sc1C(=O)N(C)C	inactive
O=C(C1CCCO1)N1CCN(C(=S)Nc2ccccc2C(F)(F)F)CC1 (stereo not drawn)	inactive
COc1ccc(CC(=O)Nc2ccc(C(=O)Nc3nccs3)cc2)cc1OC	inactive
CS(=O)(=O)c1ccc(C(=O)OCc2nnc(-c3ccccc3)o2)cc1[N+](=O)[O-]	inactive
N#CC(c1ccc(Cl)nn1)c1ccc(Cl)cc1Cl (stereo not drawn)	inactive
Cc1cc(C)c2sc(N(CCN(C)C)C(=O)c3cc(Cl)sc3Cl)nc2c1.Cl	inactive
